Consider 69 compounds from PubChem BioAssay AID602410 (Johns Hopkins Ion Channel Center, 2012).

About 2,800 (0.82%) of roughly 340,000 compounds were called active.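 How the source made its calls: active means B-score under library mean minus 4 SD, starting fluorescence ratio at most library mean plus 5 SD; inactive means the rest.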 The list comes from a sample in which actives are over-represented; it also holds similar structures and randomly drawn compounds.

For the assay, the target named is Potassium channel subfamily K member 3 (Homo sapiens) (UniProt O14649). As to the kind of experiment: human KCNK3 channel inhibitors, primary screen, CHO cells, FluxOR thallium flux, B-score (AID 602410).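 On B-score: more negative B-score means stronger inhibition of thallium flux through KCNK3.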 As to conditions: FluxOR fluorescence, at 10 µM; stronger effect = lower value.
Potassium channel subfamily K member 3 (Homo sapiens), sequence (O14649 whole entry, looked up): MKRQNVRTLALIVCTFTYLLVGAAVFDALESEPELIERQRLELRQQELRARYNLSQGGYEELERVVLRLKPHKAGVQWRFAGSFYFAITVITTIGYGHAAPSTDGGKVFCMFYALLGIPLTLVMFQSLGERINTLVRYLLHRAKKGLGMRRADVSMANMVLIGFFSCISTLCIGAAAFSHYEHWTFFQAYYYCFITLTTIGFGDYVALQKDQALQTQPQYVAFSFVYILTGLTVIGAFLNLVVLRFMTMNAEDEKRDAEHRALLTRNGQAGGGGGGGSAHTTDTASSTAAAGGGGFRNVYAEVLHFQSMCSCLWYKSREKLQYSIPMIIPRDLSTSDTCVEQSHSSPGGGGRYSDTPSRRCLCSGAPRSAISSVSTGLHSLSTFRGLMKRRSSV
Take `O=P(c1cccs1)(c1cccs1)c1cccs1`: the B-score entry was “inactive”.
In the case of `COc1ccc(NC(=O)CN(C)C(=O)/C=C/c2cn(Cc3ccccc3)nc2-c2cccnc2)cc1`, the B-score result is “inactive”.
The figure for `Cc1cc(OCCCCOc2ccc(C#N)cc2)ccc1[N+](=O)[O-]` is -9.68 (active); for `CCOc1ccc(OCC)c(NC(=O)C2CCN(S(=O)(=O)c3c(C)noc3C)CC2)c1` it is “inactive”.
The same measure for `Cc1nn(CC(=O)NCc2ccccn2)c(C)c1[N+](=O)[O-]`: “inactive”; for `CCCN1Cc2cccc(C(=O)Nc3ccc(S(=O)(=O)N4CCCCCC4)cc3)c2C1=O`: “inactive”.
The same measure for `CSc1nsc(NC(=O)Nc2ccccc2)n1`: “inactive”; for `O=c1oc2c(CN3CCCCC3)c(O)ccc2c2c1CCCCC2`: “inactive”.
Take `C=CCSc1nc(Cc2ccc(Cl)cc2)nc2ccccc12`: the B-score entry is “inactive”.
The entry for `O=C(CCn1nnc2ccccc21)OCC(=O)c1ccc([N+](=O)[O-])cc1` is “inactive”.
The figure for `O=C(CNCCC1=CCCCC1)Nc1ccccc1N1CCCCCC1` is -12.6 (active).
The entry for `Cc1ccc(S(=O)(=O)N2CCN(CC(=O)N/N=C/c3ccc(Br)s3)CC2)cc1` is “inactive”; for `NNC(=O)c1cccc(COCC(F)(F)C(F)F)c1` it is “inactive”; for `Cc1ccc(S(=O)(=O)N2C[C@@H]3CCCC[C@@H]3[C@@H](C)[C@H]2c2cn(Cc3ccccc3)c3ccc(F)cc23)cc1` it is “inactive”.
For `C/C(=N\Nc1ccc([N+](=O)[O-])cc1)c1ccc(-n2nncc2C(C)(C)C)cc1`, the B-score result was “inactive”.
The same measure for `COc1cccc2cc(C(C)N(CCCN3CCOCC3)C(=O)Nc3ccc(Cl)cc3)oc12` (centres undefined): -10.2 (active); for `CC(C)N1C(=O)N(c2ccccc2)C(C)(O)CC1(C)C` (centres undefined): “inactive”; for `COc1ccc(CN2CCN(C(=O)c3cc(C4CC4)nn3-c3ccccc3)CC2)cc1F`: “inactive”.
The entry for `Cc1ccc(O)c(CCc2ccccc2)n1` is “inactive”; for `COc1ccccc1NC(=O)CCC(=O)N1CC(C)Oc2ccc(C)cc21` (centres undefined) it is “inactive”.
The entry for `O=C(NC1=CC(=O)c2ccccc2C1=O)c1ccccc1` is “inactive”; for `O=C(CSc1nc(Nc2ccccc2)nc(N2CCOCC2)n1)Nc1cc(Cl)ccc1O` it is -11.6 (active); for `CS(=O)(=O)N1CCCC(C(=O)N2CCOCC2)C1` (centres undefined) it is “inactive”.
For the compound `CCOC(=O)CSc1nc2c(c(=O)n(Cc3ccccc3Cl)c(=O)n2C)n1C`, the B-score entry is “inactive”.
The same measure for `Cc1c(C(=O)NC2CCCCC2)oc2ccccc12`: “inactive”; for `Cc1cccc(C(=O)OC(C)CN2CCN(C)CC2)c1` (centres undefined): “inactive”; for `CC(C)C(=O)N1CCN(CCN=CC2=C(O)CC(c3ccco3)CC2=O)CC1` (centres undefined): “inactive”.
The entry for `O=C(NCCc1ccccn1)c1nc(Cn2cc([N+](=O)[O-])cn2)no1` is “inactive”.
The same measure for `Cc1cc(Br)ccc1NC(=O)c1cnc(N2CCN(c3ccccn3)CC2)c2ccccc12`: “inactive”; for `CCOc1ccc(C2c3[nH]c4ccccc4c3CCN2Cc2cccn2-c2ncccn2)cc1` (centres undefined): -8.75 (active); for `O=C(NCCN1CCOCC1)Nc1cccc(Cl)c1`: “inactive”.
For the compound `O=C(NC(=S)Nc1ccccc1N1CCCCC1)c1ccc(F)cc1`, the B-score entry is “inactive”.
The same measure for `O=S(=O)(Cc1noc(-c2ccc(OC(F)(F)F)cc2)n1)c1ccc(F)cc1`: “inactive”; for `CC1CN(CCOc2ccccc2[N+](=O)[O-])CC(C)O1` (centres undefined): “inactive”; for `O=C(O)c1ccc(NN=CC2=C(N3CCOCC3)/C(=C/c3ccccc3)CC2)cc1`: -9.13 (active).
`CCSc1nsc(NC(=O)Nc2cccc(C(C)=O)c2)n1`: the B-score result is “inactive”.
The entry for `COc1ccc(-n2c(O)c(C=NCC(c3ccco3)N3CCCC3)c3ccccc3c2=O)cc1OC` (centres undefined) is “inactive”.
The same measure for `Cc1cccc(N(Cc2ccccc2)C(=O)c2ccccc2F)c1`: -9.35 (active); for `C#CCOCCOCCOCCNc1nc(N2CCN(C(=O)C(Cc3ccc(O)cc3)n3cc(C(N)CC(C)C)nn3)CC2)nc(N2CCN(C(=O)C(Cc3ccc(O)cc3)n3cc(C(N)C(C)CC)nn3)CC2)n1` (centres undefined): “inactive”.
The entry for `O=C(CNS(=O)(=O)c1ccccc1)NCC(=O)OCc1ccccc1F` is “inactive”.
In the case of `O=C1CCC[C@@H]2CC(N3CCCCC3)C[C@@H]3CCN1[C@H]23` (some centres undefined), the B-score result was “inactive”.
The entry for `O=C(c1cc(COc2cccc(C(F)(F)F)c2)on1)N1CCSCC1` is “inactive”; for `O=C(CCl)Nc1ccc(Sc2ccc(NC(=O)CCl)cc2)cc1` it is “inactive”; for `CCOc1ccccc1Oc1cn[nH]c1-c1ccc(OC)cc1O` it is -8.87 (active).
Take `CC(=O)Nc1ccc(NC(=O)COC(=O)c2ccccc2C(=O)c2ccccc2)cc1`: the B-score result is “inactive”.
The same measure for `COc1ccccc1OCc1nnc(SCC(N)=O)n1-c1ccccc1`: “inactive”; for `O=C(Cc1ccc(S(=O)(=O)N2CCOCC2)s1)NCCOc1ccccc1F`: “inactive”; for `CSc1nccc(NC(=O)c2ccc(C(C)(C)C)cc2)n1`: -10.4 (active).
The entry for `CCCN=C1NC(=O)C(CC(=O)NCCc2ccc(OC)c(OC)c2)S1` (centres undefined) is “inactive”; for `COC(=O)c1ccccc1N=Nc1c(C)[nH][nH]c1=O` it is “inactive”; for `COc1ccc(F)cc1C(=O)C1CCCN(C(=O)CCc2ccccn2)C1` (centres undefined) it is “inactive”.
On to `COc1cc(NC(=O)c2ccccc2NS(=O)(=O)c2ccc(Cl)s2)cc(OC)c1`, for which the B-score is -9.84 (active).
The same measure for `CCc1ccc(OC(C)C(=O)Nc2ccc(S(=O)(=O)Nc3cc(C)on3)cc2)cc1` (centres undefined): “inactive”; for `CCOc1ccc(N(CC(=O)OC)S(=O)(=O)c2c(C)noc2C)cc1`: “inactive”.
The same measure for `O=C(Cn1cc(C(=O)c2cccs2)c2ccccc21)NCc1cccs1`: -13.4 (active).
The entry for `O=C(CSc1ccccc1)Nc1cc(Cl)ccc1Oc1ccccc1` is “inactive”; for `COc1ccccc1OCC(=O)Nc1ccccc1C(=O)NC1CC1` it is “inactive”.
On to `CCCCn1c(N)c(N(CCOC)C(=O)c2cccc(S(=O)(=O)N3CCCCC3)c2)c(=O)[nH]c1=O`, for which the B-score result was “inactive”.
The entry for `Cc1ccccc1-c1nc(CS(=O)(=O)CC(=O)NC(C)c2ccccc2)c(C)o1` (centres undefined) is “inactive”; for `Cc1ccc(NCc2n[nH]c(=S)n2-c2ccccc2)cc1Cl` it is “inactive”.
With `S=c1[nH]nc(-c2ccco2)n1/N=C/c1ccc(Br)s1`, the B-score result was “inactive”.
The same measure for `O=[N+]([O-])c1ccc(N/N=C2/CCCCC2c2ccccn2)c([N+](=O)[O-])c1` (centres undefined): “inactive”; for `Cc1nonc1C1CCCN1C(=O)c1cc(COc2cccc(C(F)(F)F)c2)on1` (centres undefined): -9.02 (active); for `O=C1NC(c2ccncc2)Nc2sc3c(c21)CCCC3` (centres undefined): “inactive”.
The same measure for `Cc1ccc(Cl)cc1NC(=O)CN1CCN(S(=O)(=O)N2CCOCC2)CC1`: “inactive”; for `CN(Cc1ccccc1)C(=O)c1ccc(COc2ccccc2)cc1`: “inactive”.
The same measure for `COc1ccccc1N1CCN(C(=O)c2cn(-c3ccccc3)nc2-c2cccnc2)CC1`: “inactive”; for `CC1CCCN(CC(=O)Nc2cc(Cl)ccc2Oc2ccccc2)C1` (centres undefined): -11.4 (active); for `COCCn1c(=O)[nH]c2cc(C(=O)NCc3cccnc3)ccc2c1=O`: “inactive”.
